High-throughput results from PubChem.
Shown are actives, neighbours in structure and some others; about 7.2% of the full set was active somewhere.
Sm TGR block: inhibitors of Schistosoma mansoni thioredoxin glutathione reductase | Q962Y6 | purified TGR, DTNB reduction, TNB absorbance 405 nm | Potency, µM (titrated, usually from 114 µM), without a hit: top-dose activity change, negative = inhibition, actives largely listed as inhibitors | actives 3% (n = 360,000) | AID 485364; also: nearly all actives have a fitted effect of over 60% in size
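First, TGR (20 nM dispensed) and NADPH were mixed with compound. Second, a 15 min room-temperature incubation followed. Third, further NADPH and then DTNB were added to start the reaction. Finally, TNB absorbance was monitored kinetically.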
RE007 growth inh: less growth of the S. pombe RE007 Vpr strain. Potency, µM (doses to about 92.2 µM), for inactives: at the highest dose activity change, negative = less growth, most hits filed as inhibitors. actives 0.21% (n = 360,000). S. pombe RE007 Vpr strain, BacTiter-Glo ATP luminescence, 24 h; active = well fitted falling curve with a large enough effect; inconclusive = small, poorly fitted or top-dose-only effect; inactive = no such curve, though single readings can be large or run the other way; also: nearly all actives have a fitted effect of over 50% in size
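Fission yeast RE007 carrying one integrated HIV-1 vpr copy, seeded at OD 0.01 in PMG+AL medium with 23 nL pinned compound. Grown 24 h at 30 degrees; viability read by BacTiter-Glo luminescence after 5 min.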
LASV entry inh: inhibitors of Lassa virus binding or cell entry | Lassa virus pseudotype entry inhibition, cell reporter | Potency, µM (top dose mostly 37.9 µM), inactives show top-dose activity change, negative = inhibition, actives largely listed as inhibitors | actives 1.2% (n = 300,000) | AID 540256; calls by dose curve; tested in HEK293 cells; also: nearly all actives have a fitted effect of over 50% in size
HCV inhibitor: blocks hepatitis C virus; AID 651820; Huh7.5.1 HCVcc-Cre infection, luciferase reporter, 44 h; actives 3.4% (n = 340,000); Potency, µM (highest dose often 41.8 µM), inactives show top-dose activity change, negative = inhibition, actives largely listed as inhibitors
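Seed cells (1,000/well) for 4 h; treat with compound and infect with HCVcc-Cre, moi about 0.5. Incubate 44 h, then detect luciferase activity.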
FMDV antiviral: antivirals against foot and mouth disease virus; FMDV antiviral cell-based qHTS; Potency, µM (highest dose often 57.9 µM), for the others: at the highest dose activity change, negative = inhibition, actives largely listed as inhibitors; actives 1.2% (n = 410,000); calls by dose curve; tested in HEK293T cells; also: read-out not given here; nearly all actives have a fitted effect of over 45% in size
MARV entry inh: inhibitors of Marburg virus binding or cell entry | Marburg virus pseudotyped entry inhibition, cell reporter | Potency, µM (top dose mostly 37.8 µM), inactives show at the highest dose activity change, negative = inhibition, hits mostly inhibitors | actives 1.8% (n = 300,000) | AID 540276; calls by dose curve; tested in HEK293 cells
* hit, by the source's call; ? = inconclusive; · = not tested or not shown; [ ] = another dose, or the depositor's remark. Unless noted, calls follow the shape of the dose curve; as a rule, active = well fitted curve in the direction sought with a large enough effect; inconclusive = small, poorly fitted or top-dose-only effect, or another doubt; inactive = no such curve, though single readings can be large; an effect the other way counts as inactive or inconclusive. % is scaled to controls: 0 for no effect and ±100 for the full control effect; potency is read from the fitted curve at half-maximal effect.

SMILES	Sm TGR block	RE007 growth inh	LASV entry inh	HCV inhibitor	FMDV antiviral	MARV entry inh
CC(=O)Nc1ccc(/C=N/NC(=O)c2cc(-c3ccco3)nc3ccccc23)cc1	14µM*	32%	-11%	13%	-11%	-8%[46.1 µM]
OCCN1CCN(CC(O)COc2ccc(Cl)cc2)CC1 (stereo unspecified)	-7%	-2%	5%	-28%	-4%	19%
O=C(c1ccco1)N1CCN(Cc2csc(-c3ccccc3Cl)n2)CC1	50µM*	?	1%	?	-11%	-12%
CN(CCc1ccccc1)C(=O)c1ccc(NC(=O)Cc2ccc(NC(=O)C3CCCN(C(=O)C4CCC4)C3)cc2)cc1 (stereo unspecified)	·	9%	·	?	?	-6%
COc1ccc(CN2C(=O)Cc3c2nc(N)c2c(N)nc(N4CCCCC4)c(C#N)c32)cc1	-2%	·	·	-14%	·	·
Cc1cccc(NS(=O)(=O)c2ccc(-c3ccc(=O)[nH]n3)o2)c1	40µM*	19%	·	14%	13%	·
COc1ccc(/C=C/c2cccc[n+]2C)c(O)c1	0%	-7%	·	8.9µM*	13%	·
CCN(C(=O)CN(C)S(=O)(=O)c1ccc2c(c1)n(C)c(=O)c(=O)n2C)c1cccc(C)c1	-11%	·	1%[46.1 µM]	·	-8%	-11%[46.1 µM]
CC(C)c1cc(=O)n2c(nc3ccccc32)[nH]1	8%	-19%	·	-15%	0%	·
Cc1occc1C(=O)N/N=C/c1ccc(OCc2ccccc2)cc1	-1%	-11%	·	?	47%	·
C[C@@]12C(=O)Nc3cc(Cl)ccc3C(=O)N1[C@H]1c3cc(Cl)ccc3OC[C@@H]1[C@@H]2c1ccccc1	·	-8%	·	?	?	·
CCCN1C(=O)C(O)(CC(=O)c2ccc(OC)c(OC)c2)c2ccccc21 (stereo unspecified)	29%	·	4%[46.1 µM]	·	-23%	-7%[46.1 µM]
COC(=O)c1c(NC(=O)COc2ncnc3ccccc23)sc(C)c1C	-9%	10%	-5%	?	-7%	-4%
CCC(C(=O)Nc1cc(OC)c(NC(=O)c2ccccc2)cc1OC)c1ccccc1 (stereo unspecified)	-25%	3%	?	11µM*	-29%	1%[46.1 µM]
c1ccc(-c2cc(CSc3nc4ccccc4[nH]3)on2)cc1	6%	-11%	-15%	4µM*	?	?
Cc1sc(NC(=O)c2ccc(Br)s2)c(C(N)=O)c1C	0%	-26%	?	11µM*	24%	?
Cc1nc(NC(=O)/C=C/c2ccco2)sc1C	50µM*	11%	1%	1%	28%	-20%
Cc1nc2ccccn2c1C(=O)N/N=C/c1ccccc1	-4%	2%	·	8%	-3%	·
COCC1CCCN(Cc2ccc3c(c2)CN(C(=O)c2cc(-c4ccccc4)n[nH]2)CCO3)C1 (stereo unspecified)	·	·	·	·	-20%	·
Cc1cc2n(n1)CCCN2C(=O)Nc1ccc(Cl)cc1	20%	·	16%[46.1 µM]	·	17%	·
O=C(O)c1cccc(N/N=C/c2ccc(-c3ccccc3)cc2)c1	0%	-7%	8.9µM*	3%	14µM*	?
CC(=O)N1CCC2(CC1)CCN(c1ncccn1)CC2	·	·	·	·	-8%	·
CCC(Oc1ccc(F)cc1)C(=O)Nc1nc2c(s1)CCCC2 (stereo unspecified)	7%	·	-5%[46.1 µM]	·	-13%	-24%[46.1 µM]
COc1ccc(-c2cn3nc(N4CCC(C(=O)Nc5cc(Cl)ccc5OC)CC4)sc3n2)cc1	-2%	·	?	·	7%	·
Cc1cccn2c(=O)c3cc(C(=O)N(Cc4ccccc4)C(C)C)sc3nc12	8%	·	?	·	?	4µM*
SMILES	Sm TGR block	RE007 growth inh	LASV entry inh	HCV inhibitor	FMDV antiviral	MARV entry inh
N#CCCn1c(=O)c(-c2cc(F)cc(F)c2)nc2cnc(N3CCOCC3)nc21	·	·	·	·	-10%	·
CCOC(=O)Nc1ccc2c(c1)N(C(=O)CCN(C)C)c1ccccc1S2	5%	8%	-4%	13µM*	?	?
O=C(Nc1ccncc1)c1ccc(Cl)c(S(=O)(=O)N2CCc3ccccc32)c1	1%	-8%	7.9µM*	10µM*	?	?
CCOC(=O)c1c(N2CCCCC2)c2ccccc2[nH]c1=O	-20%	11%	-7%	0%	-4%	-8%
CC(=O)N=c1sc2nc3ccccc3nc2n1N(C(C)=O)C(C)=O	50µM*	-30%	-24%	6%	-5%	-3%
O=C(CCl)NCCCCCCCCCNC(=O)CCl	?	34%	?	?	-22%	8.9µM*
COc1cccc(-c2cc3nc(-c4ccccc4)cc(N4CCN(C(=O)c5ccoc5)CC4)n3n2)c1	·	2%	·	·	32µM*	·
O=C(c1ccco1)N1CCN(C(c2ccc(Cl)cc2)c2nnnn2Cc2ccccc2)CC1 (stereo unspecified)	?	2%	-21%	-15%	-12%	-8%
CCOc1ccc(C(C)=O)cc1COC(=O)C(C)N=C1NS(=O)(=O)c2ccccc21 (stereo unspecified)	20µM*	1%	6%	10%	29%	24%[46.1 µM]
Cc1ccccc1Nc1c(-c2ccsc2)nc2c(C)cccn12	0%	·	4%[46.1 µM]	·	?	6%[46.1 µM]
COc1ccccc1-n1c(SCC(=O)NC2CCS(=O)(=O)C2)nc2cc([N+](=O)[O-])ccc21 (stereo unspecified)	0%	5%	2%	16%	-24%	4%
CCOC(=O)CN1C(=O)S/C(=C/c2ccc(C)o2)C1=O	40µM*	-6%	24%	11%	54%	1%
COc1ccc(-c2cccc3c2C2CC3CCN2C(=O)OCc2ccccc2)cc1 (stereo unspecified)	·	-17%	·	7.9µM*	-28%	·
CCOc1ccc(CCNC(=O)c2ccc3nc(N4CCOCC4)sc3c2)cc1OCC	1%	-9%	-13%	?	14µM*	-5%[46.1 µM]
Cc1cc(C)n2nc(/C(C#N)=C/c3ccccn3)c(C#N)c2n1	?	-11%	10µM*	-23%	?	?
CCCCOc1ccc(CN2CCCCC2)cc1	0%	-5%	11%	17%	·	?
